Measurements as given in PubChem BioAssay AID624169 (The Scripps Research Institute Molecular Screening Center, 2012).
Hit rate of the full screen: of about 360,000 compounds, about 2,400 (0.67%) were called active. The entries come from a sample that favours actives as a whole. Unmarked numbers belong to inactive results.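 How the source made its calls: active means activation above a run cutoff, the mean activation of all tested compounds plus 3 SD (cut at about 14% in these data); inactive means the rest.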

Target: 5-hydroxytryptamine receptor 2A (Mus musculus) (UniProt P35363)
Assay: activation of mouse 5-HT2A receptor – cell-based, luminescence, primary screen (AID 624169);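 further: 0% = plate median of compound wells and 100% = 30 µM serotonin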
Details: CHO-K1 mHTR2A beta-arrestin complementation, at 7.6 µM, active compounds read high, percent of 30 µM serotonin response

5-hydroxytryptamine receptor 2A (Mus musculus), sequence (P35363 whole entry, looked up): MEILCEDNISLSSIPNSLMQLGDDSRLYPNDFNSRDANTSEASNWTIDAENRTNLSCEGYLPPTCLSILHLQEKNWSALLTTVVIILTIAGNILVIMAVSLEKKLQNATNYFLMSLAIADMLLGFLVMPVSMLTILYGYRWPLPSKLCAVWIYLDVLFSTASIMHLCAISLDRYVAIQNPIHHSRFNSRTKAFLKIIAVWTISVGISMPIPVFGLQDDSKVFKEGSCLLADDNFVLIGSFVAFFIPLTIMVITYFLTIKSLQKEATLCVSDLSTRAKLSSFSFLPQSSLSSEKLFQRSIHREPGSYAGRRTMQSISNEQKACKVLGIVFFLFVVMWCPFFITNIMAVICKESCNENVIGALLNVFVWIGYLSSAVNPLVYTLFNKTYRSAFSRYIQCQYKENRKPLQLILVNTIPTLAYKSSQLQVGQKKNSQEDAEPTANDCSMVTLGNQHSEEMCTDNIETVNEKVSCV

COc1cc(OC)c(OC)cc1CN1CCN(C(=O)c2cccc3ccccc23)CC1 was tested. Which activation did it give?
Its activation is 0.49%.

With Cc1ccc2cc(CCNC(=O)c3ccc4c(c3)OCO4)c(=O)[nH]c2c1 as the compound, how does the activation read?
Its activation is 5.29%.

With COc1ccc(C(=O)Nc2c(N)nc(SCC(=O)N3CCC(C)CC3)[nH]c2=O)cc1OC as the compound, how does the activation read?
Its activation is 3.82%.

With N=C1c2ccccc2-c2ccccc21 as the compound, how does the activation read?
The activation was 3.53%.

How did the activation turn out when Cc1ccc2c(c1)NCC(C(=O)NC1CCC(C)CC1)O2 (stereo not drawn) was run?
Its activation is 16.6% (active).

With CC(C)(C)Oc1ccccc1Nc1nc(NCCO)nc(N2CCCC2)n1 as the compound, how does the activation read?
Its activation is 23.9% (active).

Which activation does the source give for CCC(C)c1ccc(O)c(/C=N/O)c1 (stereo not drawn) here?
Its activation is -3.25%.

With Cc1ccc(Cc2c(C)nc3nc(SCC(=O)NCCN4CCOCC4)nn3c2C)cc1 as the compound, how does the activation read?
The activation was -7.66%.

Which activation does the source give for COc1cc(OC)cc(C(=O)NNC(=O)CCOc2ccccc2OC)c1 here?
The activation was -0.14%.

How did the activation turn out when COc1ccccc1CN1CCN(Cc2cc(OC)c(OC)cc2OC)CC1 was run?
The activation was 25.8% (active).

How did the activation turn out when Cc1csc2ncc(C(=O)N(Cc3ccccc3)c3ccccn3)c(=O)n12 was run?
The activation was 0.53%.

For O=C(CSc1nnc(N2CCOCC2)n1-c1cccc(F)c1)N1CCN(c2ccccn2)CC1, which activation is on record?
The activation was -5.52%.

How did the activation turn out when O=C(c1ccncc1)N1CCN(S(=O)(=O)c2cc(C(F)(F)F)cc(C(F)(F)F)c2)CC1 was run?
Its activation is -5.52%.

Which activation does the source give for Cc1ccccc1CN1CCC(C(=O)Nc2ccc(Oc3cccnc3)cc2)CC1 here?
The activation was -1.91%.

Cc1ccc(OCCC(=O)OCC(=O)N2c3ccccc3NC(=O)C2(C)C)cc1 was tested. Which activation did it give?
The activation was -2.36%.

Which activation does the source give for FC(F)(F)COc1nc(N2CCCCC2)nc(N2CCNCC2)n1 here?
Its activation is 25.4% (active).

For O=C(CNC(=O)c1cc(=O)[nH]c2ccccc12)Nc1ccc(F)c(F)c1, which activation is on record?
Its activation is -0.64%.

For O=C(Nc1cc(=O)[nH]c2ncnn12)c1ccccc1Cl, which activation is on record?
Its activation is 16.4% (active).

Which activation does the source give for COC(=O)c1ccc(NS(=O)(=O)c2cc3c4c(c2)C(C)C(=O)N4CCC3)cc1 (stereo not drawn) here?
The activation was 2.55%.

With c1cnc(N2CCN(c3ccc4ccccc4n3)CC2)nc1 as the compound, how does the activation read?
The activation was -1.28%.

Which activation does the source give for N#Cc1c(-c2ccc(F)cc2)cc(C2CC2)nc1SCC(=O)c1cccs1 here?
The activation was 4.09%.

How did the activation turn out when O=C(O)c1ccccc1Cc1ccc(F)c2ccccc12 was run?
The activation was -0.35%.

O=C(Cc1ccccc1Cl)N1CCOCC1 was tested. Which activation did it give?
Its activation is -3.57%.

With C[C@@H]1C(c2ccc(F)cc2)=NN(c2ccc(Br)cc2)[C@H]1C(=O)N1CCOC1=O as the compound, how does the activation read?
Its activation is -5.98%.

COC(=O)c1ccc(CN2C(=O)C(Cc3ccccc3)ON=C2c2ncccc2C)o1 (stereo not drawn) was tested. Which activation did it give?
The activation was 0.18%.

Cn1cccc1C(=O)OCC(=O)c1ccc(Br)s1 was tested. Which activation did it give?
Its activation is -5.88%.

With CC(C)c1csc(CN2CCC(CO)(Cc3ccccc3)CC2)n1 as the compound, how does the activation read?
The activation was -5.03%.

How did the activation turn out when Cc1onc(-c2ccccc2)c1-c1nnc(COC(=O)c2ccc(N(C)C)cc2)o1 was run?
Its activation is -6.2%.

How did the activation turn out when Cc1nnc(C)c2c(C)n(N)c(C)c12 was run?
The activation was -1.02%.

O=C(COC(=O)c1ccc(S(=O)(=O)N2CCc3ccccc3C2)cc1)NC(=O)NCc1ccco1 was tested. Which activation did it give?
Its activation is -5.24%.

How did the activation turn out when COc1ccc(-c2ccc(CN3C(C(C)C)C(=O)N(Cc4cn(CC5CCCCC5)nn4)CCS3(=O)=O)cc2)cn1 (stereo not drawn) was run?
The activation was -1.52%.

COC(=O)COc1ccc(C2NC(=O)NC(C)=C2C(=O)NCc2ccccc2)cc1OC (stereo not drawn) was tested. Which activation did it give?
Its activation is -4.71%.

COc1cccc(NC(=O)CSc2nnc(-c3cccnc3)o2)c1 was tested. Which activation did it give?
Its activation is 14.9% (active).

For Oc1ccccc1C1=NN(c2ccccc2)C(c2ccccc2)C1 (stereo not drawn), which activation is on record?
Its activation is 5.22%.

How did the activation turn out when C[C@@H]1ON(C)[C@H]2C[C@H]3c4cc(N5CCN(C)CC5)ccc4CCN3C(=O)[C@@H]12 was run?
The activation was 29.5% (active).

With COC(=O)c1cc(N2CCNCC2)nc2ccccc12 as the compound, how does the activation read?
Its activation is 54.9% (active).

How did the activation turn out when CCCCCC(O)(CCN1CCCCC1)c1ccccc1 (stereo not drawn) was run?
Its activation is -1.22%.

For COc1cc2ccc(C(C)=O)c(O)c2cc1OC, which activation is on record?
Its activation is -4.06%.

With COC(=O)[C@@H]1CCCN1C(=O)c1cc(COc2cccc3cccnc23)on1 as the compound, how does the activation read?
Its activation is 2.24%.

How did the activation turn out when CN(C)[C@@H]1C(=O)C(C(N)=O)=C(O)[C@@]2(O)C(=O)C3=C(O)c4c(O)ccc(Cl)c4[C@@H](O)[C@H]3C[C@@H]12 was run?
Its activation is 15.9% (active).

For Cc1nc2ccc(NC(=O)C3CCCCC3)cc2s1, which activation is on record?
The activation was 5.67%.

With COc1ccc(NC(=O)COC(=O)c2ccncc2)c(OC)c1 as the compound, how does the activation read?
Its activation is -1.11%.

Which activation does the source give for OC(COc1ccc(F)cc1Cl)CN1CCc2ccccc2C1 (stereo not drawn) here?
The activation was -18.7%.

For Cc1cc(C=O)c(C)n1-c1ccc(NC2CCCCC2)c([N+](=O)[O-])c1, which activation is on record?
Its activation is 3.39%.

Which activation does the source give for Nc1c(C(=O)O)cnn1-c1ccccc1 here?
Its activation is 2.02%.

Which activation does the source give for Cc1cc(NC(=O)CSCc2ccccc2C)no1 here?
Its activation is -1.07%.

Which activation does the source give for CCNC(=S)N(CCc1c(C)[nH]c2ccc(C)cc12)Cc1ccco1 here?
Its activation is -4.57%.

Which activation does the source give for Cc1oc2cc(Br)c(O)c(Br)c2c1C(=O)c1ccccc1 here?
Its activation is 16% (active).

How did the activation turn out when CCCCC1N2CC3([N+](=O)[O-])CN1CC([N+](=O)[O-])(C2)C3(C)C (stereo not drawn) was run?
Its activation is -2.15%.

Which activation does the source give for COc1ccccc1C(=O)NC(CCSC)C(=O)N1CCN(C(C)=O)CC1 (stereo not drawn) here?
The activation was -3.47%.

COc1ccc2[nH]c(C)c(CCN(Cc3cccs3)C(=S)Nc3ccccc3OC)c2c1 was tested. Which activation did it give?
Its activation is 10.5%.

With C/C(CC(=O)NCc1ccc(Cl)cc1)=N\NC(=O)COc1ccc(C)cc1Br as the compound, how does the activation read?
The activation was -5.06%.

Which activation does the source give for COc1ccc(C(=O)OCC(=O)NC(=O)CCSc2ccccc2)cc1 here?
Its activation is 1.32%.

COC(=O)c1ccccc1N=Nc1c(C)[nH][nH]c1=O was tested. Which activation did it give?
The activation was -4.12%.

How did the activation turn out when COc1ccc(C(C)=O)cc1COC(=O)Cn1cnc2ccccc2c1=O was run?
Its activation is 16.5% (active).

With CCn1c(SCC(=O)NCC2CCCO2)nc2ccccc21 (stereo not drawn) as the compound, how does the activation read?
The activation was 2.38%.

With CCOc1cc(C(=O)OCC(=O)Nc2cccc(C)c2)ccc1OCC(=O)N1CCOCC1 as the compound, how does the activation read?
The activation was -2.12%.

CCCN(CCc1ccccc1)C1CCc2c(O)cccc2C1 (stereo not drawn) was tested. Which activation did it give?
Its activation is 50.6% (active).
